The target of experiment [1] is Acetylcholinesterase (Homo sapiens) (UniProt P22303). Kind of experiment: Acetylcholinesterase (AChE) small molecule antagonists: enzyme-based qHTS assay (AID 1347397). Also: nearly all actives have a fitted effect of over 55% in size. Also: potency is read from the fitted curve at half-maximal effect. As to conditions: Potency: AChE enzyme activity inhibition; outcome: AChE enzyme activity inhibition. In outline: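 rhAChE 50 mU/mL (dispensed) + cpd or DMSO, 30 min RT; add DTNB/acetylthiocholine cocktail, 10 min RT; colorimetric thiocholine readout. qHTS, 1536-well format.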

Experiment [2] shares this target. Kind of experiment: Acetylcholinesterase (AChE) small molecule antagonists: fluorescence cell-based qHTS assay (AID 1347398). Also: nearly all actives have a fitted effect of over 50% in size. Also: potency is read from the fitted curve at half-maximal effect. As to conditions: Potency: AChE activity; outcome: AChE activity. In outline: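 Read-out is Thiolite Green fluorescence at Ex/Em = 490/520 nm, formed by reaction with thiocholine released when cellular AChE in SH-SY5Y cells hydrolyzes acetylthiocholine. Compounds were preincubated 30 min at 37 C before substrate.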

Experiment [3] has the same target. Put plainly: Acetylcholinesterase (AChE) small molecule antagonists: enzyme-based qHTS assay with human liver microsomes (AID 1347399). Also: % is scaled to controls: 0 for no effect and ±100 for the full control effect; nearly all actives have a fitted effect of over 60% in size. As to conditions: Potency: qHTS inhibition; outcome: qHTS inhibition. In outline:
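Recombinant human AChE (50 mU/mL in the enzyme mix) and human liver microsomes (0.25 mg/mL final) were preincubated with compound and NADPH (0.25 mg/mL final) for 30 min at 37 C. Acetylthiocholine/DTNB was then added; thiocholine was read colorimetrically after 10 min at room temperature.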

A short description of experiment [4]: qHTS assay for small molecules that induce genotoxicity in human embryonic kidney cells expressing luciferase-tagged ATAD5 (AID 651632; active = well fitted curve in the direction sought with a large enough effect in the repeat runs; an effect the other way counts as inactive or inconclusive; also: % is scaled to controls: 0 for no effect and ±100 for the full control effect; nearly all actives have a fitted effect of over 15% in size). In outline:
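HEK293T cells carrying a luciferase reporter tagged to ATAD5 were exposed to compound or DMSO vehicle for 16 hr at 37C, 5% CO2. Amplite was added, and after 30 min at room temperature luciferase activity was read as a marker of ATAD5 induction.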

The nature of experiment [5]: qHTS assay for small molecule disruptors of the mitochondrial membrane potential - cell viability (AID 720634).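 Also: human HepG2 liver cancer cells; series mostly up to about 83 µM; % is scaled to controls: 0 for no effect and ±100 for the full control effect; nearly all actives have a fitted effect of over 20% in size.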 In outline:
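HepG2 cells seeded overnight at 37 C, then exposed to compound or DMSO for 1 hr at 37 C, 5% CO2. m-MPI dye added, then CellTiter-Glo for 30 min at room temperature; viability read as ATP luminescence.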

The nature of experiment [6]: qHTS assay to test for compound auto fluorescence at 590 nm (red) in HepG2 cells (AID 720674; active = well fitted curve in the direction sought with a large enough effect in the repeat runs; an effect the other way counts as inactive or inconclusive; also: % is scaled to controls: 0 for no effect and ±100 for the full control effect). In outline:
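Red autofluorescence (Ex/Em 540/590 nm, Rose Bengal sodium equivalents) was measured in HepG2 cells, 2,000 per well in MEM plus 10% FBS, plated overnight at 37 C. Readings were taken 1 hr after adding 23 nL compound or DMSO, at 37 C and 5% CO2.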

A short description of experiment [7]: qHTS assay to test for compound auto fluorescence at 535 nm (green) in HepG2 cells (AID 720675; active = well fitted curve in the direction sought with a large enough effect in the repeat runs; an effect the other way counts as inactive or inconclusive; also: % is scaled to controls: 0 for no effect and ±100 for the full control effect).
The nature of experiment [8]: qHTS assay to test for compound auto fluorescence at 460 nm (blue) in HEK293 cells (AID 720678; active = well fitted curve in the direction sought with a large enough effect in the repeat runs; an effect the other way counts as inactive or inconclusive; also: % is scaled to controls: 0 for no effect and ±100 for the full control effect). In outline: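 HEK293 cells (2,000/well, medium with 10% dialyzed FBS) attached 4-5 hr, then exposed to compound overnight at 37C, 5% CO2. Blue fluorescence read at 405/460 nm, with triamterene as reference fluorophore.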
A short description of experiment [9]: qHTS assay to test for compound auto fluorescence at 590 nm (red) in HEK293 cells (AID 720679; active = well fitted curve in the direction sought with a large enough effect in the repeat runs; an effect the other way counts as inactive or inconclusive; also: % is scaled to controls: 0 for no effect and ±100 for the full control effect). In outline:
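HEK293 cells (2,000/well, 10% dialyzed FBS) attached 4-5 hr, then dosed with compound or DMSO and incubated overnight at 37C, 5% CO2. Red fluorescence read at 540/590 nm, Rose Bengal sodium as reference fluorophore.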

Experiment [10] in a line: qHTS assay to test for compound auto fluorescence at 535 nm (green) in HEK293 cells (AID 720680; active = well fitted curve in the direction sought with a large enough effect in the repeat runs; an effect the other way counts as inactive or inconclusive; also: % is scaled to controls: 0 for no effect and ±100 for the full control effect).
The nature of experiment [11]: qHTS assay to test for compound auto fluorescence at 460 nm (blue) in HEK293 cell free culture (AID 720681; active = well fitted curve in the direction sought with a large enough effect in the repeat runs; an effect the other way counts as inactive or inconclusive; also: % is scaled to controls: 0 for no effect and ±100 for the full control effect). In outline:
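Blue fluorescence (Ex 405/Em 460 nm, triamterene-equivalent) was read immediately after pin transfer of compound or DMSO into medium (DMEM, 10% FBS) without cells.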

A short description of experiment [12]: qHTS assay to test for compound auto fluorescence at 535 nm (green) in HEK293 cell free culture (AID 720682; active = well fitted curve in the direction sought with a large enough effect in the repeat runs; an effect the other way counts as inactive or inconclusive; also: % is scaled to controls: 0 for no effect and ±100 for the full control effect). In outline:
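Green-channel intensity (Ex/Em 485/535 nm) was recorded from compound-treated wells containing only DMEM with 10% FBS. Fluorescein provided the equivalency standard.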

Experiment [13] in a line: qHTS assay to test for compound auto fluorescence at 590 nm (red) in HEK293 cell free culture (AID 720683; active = well fitted curve in the direction sought with a large enough effect in the repeat runs; an effect the other way counts as inactive or inconclusive; also: % is scaled to controls: 0 for no effect and ±100 for the full control effect). In outline:
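Red-channel autofluorescence of compounds in culture medium (DMEM, 10% FBS), no cells, measured at 540/590 nm. Rose Bengal sodium is the reference fluorophore for equivalence.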

Experiment [14] in a line: qHTS assay to test for compound auto fluorescence at 590 nm (red) in HepG2 cell free culture (AID 720684; active = well fitted curve in the direction sought with a large enough effect in the repeat runs; an effect the other way counts as inactive or inconclusive; also: % is scaled to controls: 0 for no effect and ±100 for the full control effect). In short, it runs like this:
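Steps: dispense MEM/10% FBS medium, no cells; pin compound or DMSO vehicle; read red channel, Ex/Em 540/590 nm. Output given as Rose Bengal sodium equivalents.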

The nature of experiment [15]: qHTS assay to test for compound auto fluorescence at 460 nm (blue) in HepG2 cell free culture (AID 720685; active = well fitted curve in the direction sought with a large enough effect in the repeat runs; an effect the other way counts as inactive or inconclusive; also: % is scaled to controls: 0 for no effect and ±100 for the full control effect). In outline: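 Compound (23 nL) or DMSO pinned into cell-free MEM with 10% FBS; blue fluorescence read at 405/460 nm excitation/emission, expressed as auto-fluorescence equivalency to triamterene.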
Experiment [16] is described as follows: qHTS assay to test for compound auto fluorescence at 535 nm (green) in HepG2 cell free culture (AID 720686; active = well fitted curve in the direction sought with a large enough effect in the repeat runs; an effect the other way counts as inactive or inconclusive; also: % is scaled to controls: 0 for no effect and ±100 for the full control effect).
Experiment [17] can be described thus: qHTS assay to test for compound auto fluorescence at 460 nm (blue) in HepG2 cells (AID 720687; active = well fitted curve in the direction sought with a large enough effect in the repeat runs; an effect the other way counts as inactive or inconclusive; also: % is scaled to controls: 0 for no effect and ±100 for the full control effect). In short, it runs like this:
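Blue-channel autofluorescence (Ex/Em 405/460 nm, triamterene-equivalent) was measured after 1 hr compound exposure at 37 C, 5% CO2. Cells were HepG2, plated overnight at 37 C in MEM plus 10% FBS.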

Experiment [18] in a line: qHTS assay to identify small molecule antagonists of the glucocorticoid receptor (GR) signaling pathway - cell viability counter screen (AID 720693; active = well fitted curve in the direction sought with a large enough effect in the repeat runs; an effect the other way counts as inactive or inconclusive; also: % is scaled to controls: 0 for no effect and ±100 for the full control effect; nearly all actives have a fitted effect of over 55% in size).
Experiment [19] can be described thus: qHTS assay for identifying genotoxic compounds that show differential cytotoxicity against isogenic chicken DT40 cell lines with known DNA damage response pathways - Rad54/Ku70 mutant cell line (AID 743015; active = well fitted curve in the direction sought with a large enough effect in the repeat runs; an effect the other way counts as inactive or inconclusive; also: potency is read from the fitted curve at half-maximal effect; nearly all actives have a fitted effect of over 60% in size).
Experiment [20] is described as follows: qHTS assay to identify small molecule antagonists of the androgen receptor (AR) signaling pathway using the MDA cell line - cell viability counter screen (AID 743041; active = well fitted curve in the direction sought with a large enough effect in the repeat runs; an effect the other way counts as inactive or inconclusive; also: potency is read from the fitted curve at half-maximal effect; nearly all actives have a fitted effect of over 45% in size). In short, it runs like this: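 Cells were plated at 3,000 per well and left 5 h. Compounds in DMSO were then pinned in, followed by R1881. After 16 h at 37C, CellTiter-Fluor fluorescence gave viability.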

A short description of experiment [21]: qHTS assay to identify small molecule antagonists of the thyroid receptor (TR) signaling pathway - cell viability counter screen (AID 743064; active = well fitted curve in the direction sought with a large enough effect in the repeat runs; an effect the other way counts as inactive or inconclusive; also: potency is read from the fitted curve at half-maximal effect; nearly all actives have a fitted effect of over 50% in size). In outline:
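In rat pituitary GH3.TRE-Luc reporter cells co-exposed to compound and 1 nM T3 for 23.5 h, cytotoxicity was assessed with CellTiter-Fluor in the same wells, read by fluorescence.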

Experiment [22] has as its target Estrogen receptor (Homo sapiens) (UniProt P03372). Put plainly: qHTS assay to identify small molecule antagonists of the estrogen receptor alpha (ER-alpha) signaling pathway (AID 743069; active = well fitted curve in the direction sought with a large enough effect in the signal ratio in the repeat runs, not every such curve was filed as active; the % refers to the signal ratio; also: potency is read from the fitted curve at half-maximal effect). In outline: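 ER-alpha-UAS-bla GripTite HEK293 line; 2% charcoal-stripped FBS overnight; plated, 4 hr 37C/5% CO2; cpd in DMSO + 17beta-estradiol, 18 hr 37C; LiveBLAzer B/G FRET substrate 2 hr RT; fluorescence intensity.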

Experiment [23] can be described thus: qHTS assay to identify small molecule antagonists of the estrogen receptor alpha (ER-alpha) signaling pathway - cell viability counter screen (AID 743074).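 Also: HEK293 cells carrying ER-alpha-UAS-bla reporter stimulated with 17beta-estradiol; % is scaled to controls: 0 for no effect and ±100 for the full control effect; nearly all actives have a fitted effect of over 45% in size.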
Experiment [24] addresses Estrogen receptor (Homo sapiens) (UniProt P03372). Kind of experiment: qHTS assay to identify small molecule agonists of the estrogen receptor alpha (ER-alpha) signaling pathway (AID 743075).
The nature of experiment [25]: qHTS assay to identify small molecule antagonists of the estrogen receptor alpha (ER-alpha) signaling pathway using the BG1 cell line - cell viability counter screen (AID 743081; active = well fitted curve in the direction sought with a large enough effect in the repeat runs; an effect the other way counts as inactive or inconclusive;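 also: compound given together with 17beta-estradiol as the ER stimulus; series mostly up to about 70 µM; % is scaled to controls: 0 for no effect and ±100 for the full control effect; nearly all actives have a fitted effect of over 45% in size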).
The nature of experiment [26]: qHTS assay to identify aromatase inhibitors - cell viability counter screen (AID 743084; active = well fitted curve in the direction sought with a large enough effect in the repeat runs; an effect the other way counts as inactive or inconclusive;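 also: cells stimulated with testosterone during compound exposure; % is scaled to controls: 0 for no effect and ±100 for the full control effect; nearly all actives have a fitted effect of over 55% in size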).
Experiment [27] addresses Aryl hydrocarbon receptor (Homo sapiens) (UniProt P35869). Put plainly: qHTS assay to identify small molecule that activate the aryl hydrocarbon receptor (AhR) signaling pathway (AID 743085; active = well fitted curve in the direction sought with a large enough effect in the repeat runs; an effect the other way counts as inactive or inconclusive;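 also: HG2L7.5c1 human HepG2 liver cells with stably integrated DRE-driven firefly reporter; series mostly up to about 70 µM; % is scaled to controls: 0 for no effect and ±100 for the full control effect; nearly all actives have a fitted effect of over 15% in size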). In short, it runs like this:
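AhR agonist activity is inferred from enhanced light output of a DRE-controlled firefly luciferase reporter in HepG2 cells, measured with ONE-Glo following 24 h treatment at 37C.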

Experiment [28] in a line: qHTS assay to identify small molecule that activate the aryl hydrocarbon receptor (AhR) signaling pathway - cell viability counter screen (AID 743086; active = well fitted curve in the direction sought with a large enough effect in the repeat runs; an effect the other way counts as inactive or inconclusive;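 also: HepG2 liver cells carrying the AhR DRE luciferase reporter; series mostly up to about 70 µM; % is scaled to controls: 0 for no effect and ±100 for the full control effect; nearly all actives have a fitted effect of over 45% in size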). In outline:
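Cytotoxicity counter screen: CellTiter-Fluor signal (30 min, 37 C) in 4000 HepG2 cells/well carrying the DRE-luciferase reporter, following 24 h compound exposure at 37 C.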

Unmarked numbers belong to inactive results. Inconclusive results are not listed. Calls of active or inactive are those of the source. Unless noted, calls follow the shape of the full dose curve.

Chain of Acetylcholinesterase (Homo sapiens) (P22303 whole entry, looked up): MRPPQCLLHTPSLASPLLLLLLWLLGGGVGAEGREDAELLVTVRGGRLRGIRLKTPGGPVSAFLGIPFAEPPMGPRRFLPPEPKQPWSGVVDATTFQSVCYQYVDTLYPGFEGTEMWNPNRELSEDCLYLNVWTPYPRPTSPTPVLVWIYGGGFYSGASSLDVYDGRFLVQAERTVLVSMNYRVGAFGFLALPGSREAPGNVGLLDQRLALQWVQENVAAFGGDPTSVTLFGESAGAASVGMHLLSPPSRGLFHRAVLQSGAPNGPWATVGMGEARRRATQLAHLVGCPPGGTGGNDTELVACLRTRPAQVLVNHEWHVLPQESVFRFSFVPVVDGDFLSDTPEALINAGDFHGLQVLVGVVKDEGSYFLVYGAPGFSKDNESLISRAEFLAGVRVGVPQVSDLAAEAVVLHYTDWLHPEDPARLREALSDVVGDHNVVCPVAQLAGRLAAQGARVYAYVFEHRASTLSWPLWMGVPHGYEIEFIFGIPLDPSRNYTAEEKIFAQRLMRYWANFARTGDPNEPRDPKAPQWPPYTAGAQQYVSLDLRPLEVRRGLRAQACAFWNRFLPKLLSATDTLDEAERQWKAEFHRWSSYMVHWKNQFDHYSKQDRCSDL
Chain of Estrogen receptor (Homo sapiens) (P03372 whole entry, looked up): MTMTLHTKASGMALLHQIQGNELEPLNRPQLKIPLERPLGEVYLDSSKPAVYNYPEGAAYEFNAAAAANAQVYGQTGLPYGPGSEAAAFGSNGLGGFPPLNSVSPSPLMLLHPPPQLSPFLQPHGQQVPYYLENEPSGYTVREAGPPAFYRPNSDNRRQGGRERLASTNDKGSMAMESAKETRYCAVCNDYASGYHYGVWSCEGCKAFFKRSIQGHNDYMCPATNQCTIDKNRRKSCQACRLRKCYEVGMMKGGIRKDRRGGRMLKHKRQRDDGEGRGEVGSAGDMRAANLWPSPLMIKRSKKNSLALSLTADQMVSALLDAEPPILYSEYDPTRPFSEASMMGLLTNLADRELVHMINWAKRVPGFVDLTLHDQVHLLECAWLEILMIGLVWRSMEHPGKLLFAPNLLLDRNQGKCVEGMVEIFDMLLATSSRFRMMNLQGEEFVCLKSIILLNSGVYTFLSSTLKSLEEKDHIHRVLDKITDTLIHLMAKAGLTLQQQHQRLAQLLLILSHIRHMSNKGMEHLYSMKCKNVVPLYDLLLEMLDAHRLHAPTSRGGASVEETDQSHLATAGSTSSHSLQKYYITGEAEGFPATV
Chain of Aryl hydrocarbon receptor (Homo sapiens) (P35869 whole entry, looked up): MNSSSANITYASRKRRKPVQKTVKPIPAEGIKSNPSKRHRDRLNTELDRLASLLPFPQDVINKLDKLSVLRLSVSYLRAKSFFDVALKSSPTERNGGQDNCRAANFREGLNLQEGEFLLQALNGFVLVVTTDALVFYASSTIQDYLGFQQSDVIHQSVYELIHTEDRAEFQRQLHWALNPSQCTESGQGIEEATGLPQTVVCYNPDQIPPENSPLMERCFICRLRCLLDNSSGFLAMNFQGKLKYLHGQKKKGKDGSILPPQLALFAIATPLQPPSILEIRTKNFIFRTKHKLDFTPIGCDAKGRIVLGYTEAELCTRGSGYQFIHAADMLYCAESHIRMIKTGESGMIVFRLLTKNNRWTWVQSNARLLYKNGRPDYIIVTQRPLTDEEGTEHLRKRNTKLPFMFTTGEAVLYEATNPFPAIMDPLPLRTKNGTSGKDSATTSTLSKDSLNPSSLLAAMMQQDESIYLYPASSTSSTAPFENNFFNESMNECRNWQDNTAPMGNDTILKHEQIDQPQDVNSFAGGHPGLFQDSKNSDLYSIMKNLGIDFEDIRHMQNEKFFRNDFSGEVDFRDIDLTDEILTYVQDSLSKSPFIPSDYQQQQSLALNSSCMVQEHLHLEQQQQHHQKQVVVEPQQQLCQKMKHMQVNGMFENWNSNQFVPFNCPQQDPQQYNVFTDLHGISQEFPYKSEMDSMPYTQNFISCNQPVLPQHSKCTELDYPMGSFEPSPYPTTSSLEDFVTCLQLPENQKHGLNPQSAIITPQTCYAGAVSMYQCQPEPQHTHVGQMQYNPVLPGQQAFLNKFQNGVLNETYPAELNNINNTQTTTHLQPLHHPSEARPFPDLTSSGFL

In the case of `CCCCCCCCCCOc1cc2c(=O)c(C(=O)OCC)c[nH]c2cc1OCC`, the values for the activity change, negative = inhibition in [1], in experiment [2] and in experiment [3] were 0.693% [at 10.5 µM], -0.416% [at 10.5 µM] and -5.96% [at 10.5 µM], respectively.

With `Nc1cccc2c1CN(C1CCC(=O)NC1=O)C2=O` (stereo unspecified), the Potency result in [1], in experiment [2] and in experiment [3] was “inactive” throughout.

Take `CN=C(NC#N)Nc1ccc(C2=NNC(=O)CC2C)cc1` (stereo unspecified): the Potency result in [1], in [2] and in [3] was “inactive” in each case.

`OCCOc1cccc(OCCO)c1`: the Potency entry in [1], in experiment [2] and in [3] was “inactive” throughout.

On to `CO/N=C(/C(=O)N[C@@H]1C(=O)N2C(C(=O)[O-])=C(C[n+]3ccn4ncccc43)CS[C@H]12)c1nsc(N)n1`, for which the Potency result in experiment [1], in [2] and in experiment [3] was “inactive” throughout.

`O=C(O)c1ccc2c(c1)C(=O)OC2=O`: the Potency entry in [1], in [2] and in experiment [3] was “inactive” each time.

As for `COC(=O)/C=C(\C)CCC=C(C)C`, the Potency result in [1], in experiment [2] and in experiment [3] was “inactive” each time.

Regarding `CCCCCCCCCCCCN1CCCCCC1=O`, the Potency entry in [1], in experiment [2] and in [3] was “inactive” each time.

Regarding `CC(=O)CC(=O)Nc1ccccc1C`, the Potency result in experiment [1], in experiment [2] and in experiment [3] was “inactive” in each case.

As to `COc1ccc(-c2cc(C(F)F)nn2-c2ccc(S(N)(=O)=O)cc2)cc1F`, the Potency result in experiment [1], in [2] and in experiment [3] was “inactive” each time.

As to `OCc1ccccc1`, the Potency entry in experiment [1], in [2] and in [3] was “inactive” each time.

Take `O=C1c2c(O)ccc(Nc3ccc(CCO)cc3)c2C(=O)c2c([N+](=O)[O-])ccc(O)c21`: the Potency in experiment [1] is 20 µM (active); in [2], 11.2 µM (active). For the same molecule, the Potency entry in [3] is “inactive”.

Regarding `OCc1cccc(Oc2ccccc2)c1`, the Potency entry in experiment [1], in experiment [2] and in [3] was “inactive” throughout.

On to `COC(C)(C)OC`, for which the Potency result in experiment [1], in experiment [2] and in experiment [3] was “inactive” throughout.

On to `CC(=O)c1c(C)c([N+](=O)[O-])c(C(C)(C)C)c([N+](=O)[O-])c1C`, for which the Potency entry in experiment [1], in [2] and in experiment [3] was “inactive” throughout.

Regarding `COc1ccc(C#N)cc1`, the Potency result in [1], in experiment [2] and in experiment [3] was “inactive” each time.

For the molecule `O.O.O.O=C([O-])C(O)C(O)C(=O)[O-].O=C([O-])C(O)C(O)C(=O)[O-].[K+].[K+].[Sb].[Sb]` (stereo unspecified), the Potency entry in experiment [4], in experiment [5], in [7], in [8], in experiment [10] and in experiment [11] was “inactive” throughout. The Potency result in [12], in [15], in experiment [16], in experiment [17], in experiment [18] and in experiment [23] was “inactive” throughout. Also, the Potency entry in [24], in experiment [25], in experiment [26], in experiment [27] and in experiment [28] was “inactive” in each case. The result in [6], in [9], in experiment [13] and in experiment [14] was inactive. Moreover, the Potency was 11.9 µM (active) in [19], 18.8 µM (active) in experiment [20], 29.8 µM (active) in [21] and 19 µM [inhibitor] (active) in [22].

For the molecule `OC[C@H](Cc1cccc(O)c1)[C@H](CO)Cc1cccc(O)c1`, the Potency entry in experiment [1], in experiment [2] and in [3] was “inactive” throughout.

The values above are taken from PubChem BioAssay (Tox21).
